Source: PubChem
Only a sample is shown.
aSyn 5UTR act = Activators working through SNCA 5'UTR binding (MLPCN); alpha-synuclein 5'UTR reporter, activators screen; activity score, % (tested at 7.5 µM), hits read low; hit rate 7.1% among 300,000; in the data active = activity score below about -60%
The depositor's hits bear a star.

How did CC(C)(O)C(=O)N/N=C\c1ccc(OC/C=C/c2ccccc2)cc1 do in these assays?
aSyn 5UTR act: -96*

Results for COc1cccc(-c2csc(NC(=O)C3CC3)n2)c1 ?
aSyn 5UTR act: -161*

How did O=C(CSc1nc2ccccc2[nH]1)Nc1nc(-c2ccc(Br)cc2)cs1 do in these assays?
aSyn 5UTR act: -76*

What do the screens show for `CC(C)Oc1ccc(/C=N/NC(N)=S)cc1`?
aSyn 5UTR act: -116*

What do the screens show for `COc1ccc2nc(/N=C\N(C)C)sc2c1`?
aSyn 5UTR act: -92*

What do the screens show for `CCc1c(C)nc(Nc2nc(C)c3cc(OC)ccc3n2)[nH]c1=O`?
aSyn 5UTR act: -102*

What do the screens show for `O=C(CCCc1c[nH]c2ccccc12)N1CCCCCC1`?
aSyn 5UTR act: -73*

Results for CCOC(=O)CNC(=O)c1sc(NC(=O)c2ccccc2F)nc1C ?
aSyn 5UTR act: -151*

What do the screens show for `CSc1nnc(NC(=O)CCc2ccccc2)s1`?
aSyn 5UTR act: -65*

What do the screens show for `N#C/C(=N\Nc1cccc2ccccc12)c1nnc2n1CCCCC2`?
aSyn 5UTR act: -71*

Results for C/C(NC(=O)c1cccs1)=C1\C(=O)C[C@@H]2[C@H]1C2(C)C ?
aSyn 5UTR act: -118*

How did COc1cc(NC(=O)c2ccccc2Cl)ccc1NC(=O)c1cccs1 do in these assays?
aSyn 5UTR act: -143*

Results for Cc1ccc(SC(C)c2nc(-c3ccccc3)no2)cc1 (stereo unspecified) ?
aSyn 5UTR act: -98*

How did Cc1nc(/N=C(\N)NC(=O)c2ccccc2)nc2ccccc12 do in these assays?
aSyn 5UTR act: -292*

How did Cc1ccc(C(=O)Nn2cnc3ccccc3c2=O)cc1C do in these assays?
aSyn 5UTR act: -115*

Results for CCOC(=O)c1cnc2cc(-c3ccc(C(C)(C)C)cc3)nn2c1N ?
aSyn 5UTR act: -232*

What do the screens show for `O=C(Nc1ccc([N+](=O)[O-])cc1)Nc1nc(-c2ccc(Cl)s2)cs1`?
aSyn 5UTR act: 92

How did COc1ccc(N2CCN(S(=O)(=O)CCNC(=O)Cc3ccc([N+](=O)[O-])cc3)CC2)cc1 do in these assays?
aSyn 5UTR act: 65

Results for Cc1ccc(Cn2nc(-c3ccccc3)nc2-c2ccccc2)cc1 ?
aSyn 5UTR act: -154*

Results for Cc1cc(Cl)ccc1NC(=S)Nc1ccccn1 ?
aSyn 5UTR act: -91*

Results for O=c1[nH]c(N/N=C\c2ccc(F)cc2)nc2ccccc12 ?
aSyn 5UTR act: -150*

How did CN1CCN(C(=O)/C=C/c2c(F)cccc2Cl)CC1 do in these assays?
aSyn 5UTR act: -68*

Results for CN(C)c1ccc(C(=O)NC2CCCc3ccccc32)cc1 (stereo unspecified) ?
aSyn 5UTR act: -71*

How did Fc1ccc(CSc2nnc(-c3ccccn3)o2)cc1 do in these assays?
aSyn 5UTR act: -196*

Results for COC(=O)Cn1c(=NC(=O)c2ccc(Cl)s2)sc2cc(C)ccc21 ?
aSyn 5UTR act: -184*

What do the screens show for `c1ccc(-c2csc(N3CCSCC3)n2)cc1`?
aSyn 5UTR act: -90*

What do the screens show for `Fc1cccc(/C=N/Nc2ccccn2)c1`?
aSyn 5UTR act: -277*

How did O=C1/C(=N\S(=O)(=O)c2cccs2)C([n+]2ccc(CCCc3ccccc3)cc2)=C([O-])c2ccccc21 do in these assays?
aSyn 5UTR act: 91

What do the screens show for `O=C(NCC(O)c1ccccc1)c1ccccc1` (stereo unspecified)?
aSyn 5UTR act: -80*

Results for Cc1cccc(NC(=S)NNC(=O)c2csc3c2CCC(C)C3)c1 (stereo unspecified) ?
aSyn 5UTR act: -77*

Results for Cc1nc(NC(=O)c2ccc(Cl)cc2)nc2cc3c(cc12)OCO3 ?
aSyn 5UTR act: -84*

Results for COCC(=O)N/N=C\c1ccccc1OC/C=C/c1ccccc1 ?
aSyn 5UTR act: -95*

Results for c1ccc2sc(N3CCOCC3)nc2c1 ?
aSyn 5UTR act: -65*

Results for COc1ccc(Cl)cc1C(=O)O/N=C(\N)c1ccccn1 ?
aSyn 5UTR act: -159*

How did O=C(NCc1cccnc1)c1cc(-c2ccccc2)on1 do in these assays?
aSyn 5UTR act: -89*

Results for COc1ccc(/C=C2\SC(=S)N(CCCC(=O)N3CCOCC3)C2=O)cc1 ?
aSyn 5UTR act: 56

How did Cc1ccc(OCCCCCCN2CCNCC2)cc1 do in these assays?
aSyn 5UTR act: -64*

Results for C/C(=N\Nc1nncc2ccccc12)c1ccc(C(C)(C)C)cc1 ?
aSyn 5UTR act: -84*

What do the screens show for `N/C(=N\OC(=O)c1ccc(Cl)cc1)c1cccnc1`?
aSyn 5UTR act: -187*

Results for Oc1c(Br)cc(/C=N/Nc2nncc3ccccc23)cc1Br ?
aSyn 5UTR act: -109*

What do the screens show for `COc1nc(NCCO)nc(Nc2ccccc2F)n1`?
aSyn 5UTR act: -97*

Results for O=C(COc1ccccc1F)N/N=C1\CCCc2ccccc21 ?
aSyn 5UTR act: -162*

What do the screens show for `Cc1cc(C)n(-c2nc(NCC(C)O)c3c4c(sc3n2)CCCC4)n1` (stereo unspecified)?
aSyn 5UTR act: -62*

What do the screens show for `COc1ccc(NC(=O)C(=O)Nc2cccc3cccnc23)cc1OC`?
aSyn 5UTR act: -114*

Results for CCOC(=O)C1CCN(C(=O)C2CCN(c3ncnc4c3nc3n4CCCCC3)CC2)CC1 ?
aSyn 5UTR act: -108*

Results for COc1ccc(-c2nc3n(c2C)CCC3)cc1 ?
aSyn 5UTR act: -63*

What do the screens show for `O=C(NCC1CC1(Cl)Cl)Nc1ccc(Cl)c(Cl)c1` (stereo unspecified)?
aSyn 5UTR act: -156*

What do the screens show for `CC1CCN(c2nc3ccc(C(=O)NCCCN4CCCCC4C)cc3s2)CC1` (stereo unspecified)?
aSyn 5UTR act: -277*

How did COc1ccc(-c2cc(C(=O)NCC(C)C)no2)cc1 do in these assays?
aSyn 5UTR act: -99*

Results for Cc1ccc(C(=O)c2cc([N+](=O)[O-])ccc2N2CCOCC2)c(C)c1 ?
aSyn 5UTR act: 98

What do the screens show for `Cc1ccc(N=Nc2ccc(O)c3ncccc23)cc1`?
aSyn 5UTR act: 86

How did Cc1ccc(S(=O)(=O)CCSc2n[nH]c(=O)n2-c2ccc3c(c2)OCCO3)cc1 do in these assays?
aSyn 5UTR act: -72*

How did CCOC(=O)N/N=C/c1c(C)nn(-c2ccccc2Cl)c1Cl do in these assays?
aSyn 5UTR act: -91*

Results for O=C(NNC(=O)c1cccs1)c1ccc2ccccc2c1 ?
aSyn 5UTR act: -71*

How did O=C(c1ccc(F)cc1)c1ccc(N2CCCC2)cc1 do in these assays?
aSyn 5UTR act: -147*

What do the screens show for `CCCC(=O)Nc1cc(C)c2c(=O)oc3ccccc3c2n1`?
aSyn 5UTR act: -74*

How did Cc1ccc(N=c2sc(C)c(C)n2C)cc1 do in these assays?
aSyn 5UTR act: -178*

How did Nn1c(-c2ccccn2)nnc1-c1ccccn1 do in these assays?
aSyn 5UTR act: -96*

How did Cc1c(C(=O)Nc2cccc([N+](=O)[O-])c2)cnn1-c1ccccc1 do in these assays?
aSyn 5UTR act: -137*

Results for O=C(Nc1ccccc1)C1=C[C@H](c2ccccc2)C[C@H](OCCCCO)O1 ?
aSyn 5UTR act: -147*

What do the screens show for `COc1ccc(C2=NN(C(C#N)c3ccc(OC)c(OC)c3)C(c3ccccc3)C2)cc1` (stereo unspecified)?
aSyn 5UTR act: -172*

What do the screens show for `CCn1c(C)cc(/C=C2/NC(=O)N(c3ccccc3)C2=O)c1C`?
aSyn 5UTR act: -153*

Results for CC(=O)Nc1ccc(N/C=C/C(=O)c2ccc(C)cc2)cc1 ?
aSyn 5UTR act: -74*

Results for Nc1ccc(-c2nnn(Cc3ccccc3F)n2)cc1 ?
aSyn 5UTR act: -71*

Results for COc1ccc(-c2nnc(-c3ccc(C)cc3)o2)cc1 ?
aSyn 5UTR act: -103*

Results for CC(C)(C)c1ccc(C(=O)c2cn[nH]c2-c2ccccc2O)cc1 ?
aSyn 5UTR act: -134*
